The list is not random: actives were taken first. Their share in the collection is about 3.7%.
TIM10 inh: growth inhibitors of isogenic TIM10 control yeast, primary screen, counter-screen for tim10-1 yeast inhibitor project, luminescence, uHTS | S. cerevisiae TIM10 strain growth, BacTiter-Glo luminescence, 24 h | actives 1.4% (n = 330,000) | inhibition, % at 10 µM | AID 463195, 2010;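 active = inhibition of 40% or more at the single tested concentration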;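 also: wild-type TIM10 isogenic control strain grown at permissive 25 °C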
PfHsp90 set2: growth inhibition of PfHsp90-expressing yeast, primary screen, antimalarial PfHsp90 inhibitor project, S. cerevisiae, BacTiter-Glo luminescence, single point, set 2 | BacTiter-Glo ATP, 48 h; yeast lacking PDR1 and PDR3 efflux regulators | inhibition, % at 9.4 µM | actives 0.32% (n = 310,000);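 active = every replicate shows inhibition above about 80%, whatever the replicate mean, limit read from the data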
tim10-1 inh: growth inhibitors of tim10-1 mutant yeast, primary screen, luminescence, uHTS. S. cerevisiae tim10-1 ts strain growth, BacTiter-Glo, 24 h. inhibition, % at 20 µM. actives 2.2% (n = 330,000). AID 463190, 2010;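 active = inhibition of at least 40%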;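 also: mutant grown at 25 °C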
Rce1 inh: yeast Rce1p protease inhibitors, primary screen, biochemical, fluorescence, cell-free homogeneous | CAAX prenyl protease 2 (Saccharomyces cerevisiae (strain ATCC 204508 / S288c)), Q03530 | yeast membranes, quenched prenylated peptide cleavage fluorescence | calls only | actives 0.27% (n = 290,000);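 active = fall in fluorescence gain of 50% or more versus controls, with final raw signal at or below 3038400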
Target sequence (Q03530 whole entry, looked up): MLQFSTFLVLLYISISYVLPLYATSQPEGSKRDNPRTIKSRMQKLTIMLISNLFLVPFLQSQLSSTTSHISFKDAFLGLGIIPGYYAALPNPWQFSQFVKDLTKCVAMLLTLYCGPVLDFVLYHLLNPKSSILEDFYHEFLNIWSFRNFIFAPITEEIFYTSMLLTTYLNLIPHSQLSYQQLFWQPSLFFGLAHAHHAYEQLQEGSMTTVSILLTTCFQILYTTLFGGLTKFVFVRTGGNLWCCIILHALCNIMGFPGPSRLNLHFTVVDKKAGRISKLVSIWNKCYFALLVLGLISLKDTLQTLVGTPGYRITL
tim23-1 inh: growth inhibitors of tim23-1 mutant yeast, primary screen, luminescence, uHTS | S. cerevisiae tim23-1 growth, BacTiter-Glo luminescence, 24 h | actives 1.3% (n = 330,000) | inhibition, % at 20 µM;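 active = growth inhibition of the mutant yeast at or above 50%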;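 also: temperature-sensitive mutant grown at 25 °C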
tim10-1 confirm: growth inhibitors of tim10-1 mutant yeast, confirmation, single concentration, luminescence, S. cerevisiae. shares compounds with tim10-1 inh. S. cerevisiae tim10-1 ts strain growth, BacTiter-Glo, 24 h. inhibition, % at 20 µM. actives 56% (n = 7,400);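 active = inhibition of yeast growth at or above a set limit in either of two repeat tests at 20 µM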;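 also: tim10-1 mutant grown at permissive 25 °C to find synthetic lethal compounds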
Large screens that a line does not name were inactive (follow-up assays come after a bar, where shown).

Fc1ccc(NC(=S)N2N=CCC2c2ccccc2)cc1 (configuration not stated)	none
Nc1c(C(=O)c2ccc(F)cc2)oc2ccccc12	tim10-1 inh 45 | tim10-1 confirm inactive
CCN(CC)C(=O)c1[nH]cnc1C(=O)Nc1ccc(C)cc1	none (no result: Rce1 inh)
COc1ccc(N(CC(=O)N2CCN(Cc3ccccc3)CC2)S(C)(=O)=O)c(OC)c1	none
COc1c(OC(C)=O)ccc(/C=C/c2ccc3cccc(OC)c3n2)c1[N+](=O)[O-]	tim10-1 inh 41 | tim10-1 confirm inactive
COc1ccc(NC(=S)/N=C(\N)Nc2nc(C)c3ccc(C)cc3n2)cc1	tim10-1 inh 40 (no result: PfHsp90 set2) | tim10-1 confirm inactive
O=C(O)CC(c1ccc(F)cc1F)N1Cc2ccccc2C1=O (configuration not stated)	none
Clc1ccc(-c2ccc(CNCc3ccccn3)o2)cc1	none
Cc1cc(NC(=O)c2ccccc2Oc2ccccc2)no1	tim10-1 inh 44 | tim10-1 confirm 31
CCO/N=C1\C(=O)N(c2ccccc2)c2ccccc21	none
COC(CN1CCc2c(C)nc3c(C#N)cnn3c21)OC	none
CCCCCc1nnc(NC(=O)C2COc3ccccc3O2)s1 (configuration not stated)	tim10-1 inh 46 | tim10-1 confirm 40
CCOC(=O)c1c(CSc2ccccc2)n(C)c2ccc(O)c(CN3CCOCC3)c12	tim10-1 inh 44 | tim10-1 confirm inactive
COC(=O)c1sccc1NC(=O)Nc1ccc(OC)cc1	none
COc1cc(OC)cc(-c2nnc(SCc3ccc(C(=O)O)cc3)o2)c1	none
CC(C)(C)c1csc(NC(=O)c2c(F)c(F)c(F)c(F)c2F)n1	tim10-1 inh 41 | tim10-1 confirm inactive
c1ccc2c(-c3nnc(SCc4cn5ccccc5n4)o3)c[nH]c2c1	none
CCSc1ccccc1C(=O)NCc1ccc2c(c1)OCO2	none (no result: PfHsp90 set2)
CC(=O)N1C(=O)C2(C(C#N)=C(N)Oc3c2c(C)nn3-c2ccccc2)c2ccccc21 (configuration not stated)	none
Cc1oc(-c2ccccc2F)nc1CSCC(=O)NC1CCC(C)CC1 (configuration not stated)	tim10-1 inh 40.3 | tim10-1 confirm inactive
S=c1[nH]nc(-c2ccccn2)n1/N=C/c1cccc2ccccc12	tim10-1 inh 41 | tim10-1 confirm inactive
C/C(CC(=O)Nc1ccc(C)c(Cl)c1)=N\NC(=O)c1ccco1	tim10-1 inh 41 | tim10-1 confirm inactive
Cn1c(CS(=O)Cc2c(Cl)cccc2Cl)nnc1SCc1ccc(Cl)cc1 (configuration not stated)	none
O=C(Nc1cccc2ccccc12)N1N=CCC1c1ccccc1 (configuration not stated)	tim10-1 inh 44 (no result: PfHsp90 set2) | tim10-1 confirm inactive
COC(=O)c1ccc(/C=C/c2ccc3cccc(OC(C)=O)c3n2)cc1	none | tim10-1 confirm inactive
CN(C)/C=C(/C(=O)c1ccccc1)n1cncn1	none
CC(C)(C)C1CCc2onc(C(=O)Nc3ccc(F)cc3F)c2C1 (configuration not stated)	tim10-1 inh 41.3 (no result: PfHsp90 set2) | tim10-1 confirm inactive
Cc1cnccc1CN(C)Cc1cn(C)nc1-c1ccc(Oc2ccccc2)cc1	tim10-1 inh 40.4 | tim10-1 confirm inactive
COC(=O)NNC(=O)COc1ccc2ccccc2c1Br	tim10-1 inh 45 | tim10-1 confirm inactive
Cc1ccc(C)c(N(CC(=O)NC(C)(C)C)C(=O)CCC(=O)Nc2nccs2)c1	none
COc1ccc(Cl)cc1NC(=S)NCCc1ccc(F)cc1	tim10-1 inh 50.6 | tim10-1 confirm 33.6

Assay outcomes from PubChem BioAssay.
